Experimental data as given in PubChem BioAssay.
A number with no mark means an inactive call. No rule for the calls is given here.

Target: Pantothenate synthetase (Mycobacterium tuberculosis (strain ATCC 25618 / H37Rv)) (UniProt P9WIL5)
Assay: Recombinant Mtb pantothenate synthetase (PanC) inhibitors, coupled enzyme, confirmatory (AID 375);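 also: 0% = full reaction with vehicle and 100% = no enzyme background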
Details: coupled enzyme assay; at 10 µM, active compounds read high

Pantothenate synthetase (Mycobacterium tuberculosis (strain ATCC 25618 / H37Rv)), sequence (P9WIL5 whole entry, looked up): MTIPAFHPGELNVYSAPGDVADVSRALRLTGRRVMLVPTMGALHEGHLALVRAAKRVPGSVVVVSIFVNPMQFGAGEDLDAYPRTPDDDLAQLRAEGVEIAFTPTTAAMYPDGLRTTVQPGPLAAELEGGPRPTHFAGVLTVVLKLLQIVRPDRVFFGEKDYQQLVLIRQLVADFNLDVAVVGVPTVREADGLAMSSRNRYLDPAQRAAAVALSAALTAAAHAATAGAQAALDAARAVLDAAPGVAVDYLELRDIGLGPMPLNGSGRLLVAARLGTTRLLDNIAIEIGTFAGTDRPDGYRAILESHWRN

CCOc1cc(-c2nc(-c3ccccc3OC)no2)cc(OCC)c1OCC
inhibition: 12%

CN(C)CCCC1(c2ccc(F)cc2)OCc2cc(C#N)ccc21 (stereo not drawn)
inhibition: 0%

COCCCNC(=O)c1ccccc1NS(=O)(=O)c1ccc(C)cc1
inhibition: 1%

O=C(CSc1nnc(-c2ccncc2)o1)Oc1ccccc1
inhibition: 0%

Cc1ccccc1OCc1nnc2n1CC(C)S2 (stereo not drawn)
inhibition: 0%

Cc1ccccc1NS(=O)(=O)c1cc(C(=O)N2CCCC2)ccc1C
inhibition: 0%

CCOc1ccc(S(=O)(=O)N2CCN(c3ccc(C)cc3C)CC2)cc1
inhibition: 0%

COc1ccc(CCNC(=O)c2nc3ncccn3n2)cc1OC
inhibition: 0%

CC(C)(C)C(=O)NC1CCN(C(=O)N2CCCC2)CC1
inhibition: 6%

CC(C(=O)Nc1ccccc1-c1ccccc1)N1CCN(C(=O)c2ccco2)CC1 (stereo not drawn)
inhibition: 0%

Cc1ccc(C(=O)CC2(O)C(=O)N(CN3CCOCC3)c3ccccc32)cc1 (stereo not drawn)
inhibition: 7%

CC(=O)OCC(=O)[C@@]12OC(C)(C)O[C@@H]1C[C@H]1[C@@H]3C[C@H](F)C4=CC(=O)C=C[C@]4(C)[C@@]3(F)[C@@H](O)C[C@@]12C
inhibition: 1%

COc1ccc(CCNC(=O)C2CCN(Cc3nc(-c4cccc(Cl)c4)oc3C)CC2)cc1OC
inhibition: 0%

CC(C)(C)C1CCc2c(sc3c2C(=O)NC(c2ccco2)N3)C1 (stereo not drawn)
inhibition: 2%

O=C(COC(=O)c1cnccn1)c1ccc(OC(=O)c2ccccc2)cc1
inhibition: 0%

CC(C)c1nc(NCC2CCCO2)c(C#N)c2c1COC(C)(C)C2 (stereo not drawn)
inhibition: 3%

CCCCC(=O)Nc1nn(CCC)c2nc3ccccc3cc12
inhibition: 0%

Cc1ccc(S(=O)(=O)N2CCCC(c3nnc4n3-c3ccccc3SC4)C2)cc1 (stereo not drawn)
inhibition: 9%

COc1ccc(C2CC(=O)C(C=NCCN3CCOCC3)=C(O)C2)cc1 (stereo not drawn)
inhibition: 0%

CCCN1CCC(NC(=O)Nc2ccc(OC)c(OC)c2)CC1
inhibition: 0%

Cc1ccccc1CN1CCNC1=O
inhibition: 0%

COc1cccc(N2CCN(Cc3nc(N)nc(Nc4ccccc4OC)n3)CC2)c1
inhibition: 0%

CCn1cc(C(=O)OCc2ccc(F)cc2)c(=O)c2ccc(C)nc21
inhibition: 5%

Cc1cc2c(nn1)CCC/C2=N\O
inhibition: 2%

O=C(O)CCc1ccc(-c2cccs2)n1NC(=O)c1ccco1
inhibition: 0%

CCOC(=O)N1CCC(NC(=O)c2ccc(CS(=O)(=O)c3c(Cl)cccc3Cl)o2)CC1
inhibition: 0%

CCCCC(CC)Cn1c2nc3ccccc3nc2c2c(=N)oc(C)nc21 (stereo not drawn)
inhibition: 7%

O=C(CCn1c(=O)sc2ccccc21)NCc1ccc2c(c1)OCO2
inhibition: 0%
